Results filed as inconclusive are left out. Calls of active or inactive are those of the source. Calls come from the whole dose curve; as a rule, active = well fitted inhibition curve with a large enough effect; inconclusive = small, poorly fitted or top-dose-only effect; inactive = flat fitted curve, though single readings scatter.
Columns and labels:
P93_24 = assay: qHTS profiling for inhibitors of Plasmodium falciparum proliferation (AID 504749); note: potency is the fitted concentration of half-maximal effect; conditions: P. falciparum in erythrocytes, SYBR Green DNA, 72 h; series mostly up to 28.7 µM
In short: (§1)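 SYBR Green fluorescence (ex 485 nm, em 535 nm) reports parasite DNA after 72 h compound exposure of infected red cells at 0.3% parasitemia, 2.5% hematocrit; signal normalized to 0.29 uM artemisinin and vehicle wells.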

P94_40 = assay: as above; conditions: P. falciparum in erythrocytes, SYBR Green DNA, 72 h; series mostly up to 28.7 µM
In short: as §1

PAD = assay: as above; conditions: P. falciparum in erythrocytes, SYBR Green DNA, 72 h; series mostly up to 28.7 µM
In short: as §1

PC15 = assay: as above; conditions: P. falciparum in erythrocytes, SYBR Green DNA, 72 h; series mostly up to 28.7 µM
In short: as §1

PC26 = assay: as above; conditions: P. falciparum in erythrocytes, SYBR Green DNA, 72 h; series mostly up to 28.7 µM
In short: as §1

PC49 = assay: as above; conditions: P. falciparum in erythrocytes, SYBR Green DNA, 72 h; series mostly up to 28.7 µM
In short: as §1

SC27B = assay: as above; conditions: P. falciparum in erythrocytes, SYBR Green DNA, 72 h; series mostly up to 28.7 µM
In short: as §1

TAB109 = assay: as above; conditions: P. falciparum in erythrocytes, SYBR Green DNA, 72 h; series mostly up to 28.7 µM
In short: as §1

TAB113 = assay: as above; conditions: P. falciparum in erythrocytes, SYBR Green DNA, 72 h; series mostly up to 28.7 µM
In short: as §1

TAB165 = assay: as above; conditions: P. falciparum in erythrocytes, SYBR Green DNA, 72 h; series mostly up to 28.7 µM
In short: as §1

CRL-7250 = normal cell line; assay: Cytotoxic Profiling of Annotated Libraries Using Quantitative High-Throughput Screening (AID 1296008); conditions: Five cell lines viability, CellTiter-Glo ATP luminescence, 48-72 h; stronger effect = lower value; for max response: % is set by controls: 0 for no effect and ±100 for the full control effect
In short: (§2)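 Cells exposed to compounds for 48 or 72 hr at 37 degrees Celsius. Viability read as ATP-coupled luminescence with CellTiter-Glo after 10 min at room temperature.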

HEK293 = assay: as above; conditions: Five cell lines viability, CellTiter-Glo ATP luminescence, 48-72 h; stronger effect = lower value
In short: as §2

HaCat = assay: as above; conditions: Five cell lines viability, CellTiter-Glo ATP luminescence, 48-72 h; stronger effect = lower value
In short: as §2

KB-3-1 = assay: as above; conditions: Five cell lines viability, CellTiter-Glo ATP luminescence, 48-72 h, stronger effect = lower value
In short: as §2

NIH3T3 = assay: as above; conditions: Five cell lines viability, CellTiter-Glo ATP luminescence, 48-72 h; stronger effect = lower value
In short: as §2

HEK293T = assay: qHTS assay to identify novel small-molecules to repurpose for Merkel cell carcinoma treatment (AID 1296009); conditions: MCC and control cell lines, CellTiter-Glo viability, 72 h; at 44.8 µM (top of the series) unless noted
In short: (§3)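 CellTiter-Glo luminescence after 72 hr compound exposure at 37 degree celsius gave cell viability. Libraries NPC and MIPE were run as 8- and 11-point dose responses; RLUs normalized to DMSO (negative) and no-cell (cytotoxicity) controls.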

MCC-13 = assay: as above; conditions: MCC and control cell lines, CellTiter-Glo viability, 72 h; series mostly up to 46 µM
In short: as §3

MCC-26 = assay: as above; conditions: MCC and control cell lines, CellTiter-Glo viability, 72 h; series mostly up to 46 µM
In short: as §3

W2 = assay: qHTS profiling for inhibitors of Plasmodium falciparum proliferation (AID 504749); note: potency is the fitted concentration of half-maximal effect; conditions: P. falciparum in erythrocytes, SYBR Green DNA, 72 h; series mostly up to 28.7 µM
In short: as §1
Note: nearly all actives have a fitted effect of over 60% in size.

CCCCCCCCCCCCCCCCC(C(=O)O)C(O)(CC(=O)O)C(=O)O (stereo not given)
inactive: Potency (P93_24) | Potency (P94_40) | Potency (PAD) | Potency (PC15) | Potency (PC26) | Potency (PC49) | Potency (SC27B) | Potency (TAB109) | Potency (TAB113) | Potency (TAB165) | outcome (CRL-7250) | outcome (HEK293) | max response (HaCat) 2.76% | max response (KB-3-1) 6.88% | max response (NIH3T3) 0.574% | outcome (HEK293T) | outcome (MCC-13) | outcome (MCC-26)

Cc1ccccc1N=Nc1ccc(N=Nc2c(O)ccc3ccccc23)c(C)c1
inactive: Potency (P93_24) | Potency (P94_40) | Potency (PAD) | Potency (PC15) | Potency (PC26) | Potency (PC49) | Potency (SC27B) | Potency (TAB109) | Potency (TAB113) | Potency (TAB165) | Potency (W2) | max response (CRL-7250) -16.7% | outcome (HEK293) | max response (HaCat) 0.728% | max response (KB-3-1) 9.66% | max response (NIH3T3) 0.522% | outcome (HEK293T) | outcome (MCC-13) | outcome (MCC-26)

CCCCCCCCCCC(CO)CCCCCCCC (stereo not given)
inactive: Potency (P94_40) | Potency (PAD) | Potency (PC15) | Potency (PC26) | Potency (PC49) | Potency (SC27B) | Potency (TAB109) | Potency (TAB113) | Potency (TAB165) | max response (CRL-7250) -6.12% | outcome (HEK293) | max response (HaCat) -2.15% | max response (KB-3-1) 12.2% | max response (NIH3T3) 1.86% | outcome (HEK293T) | outcome (MCC-13) | outcome (MCC-26)

NS(=O)(=O)c1cc(C2(O)NC(=O)c3ccccc32)ccc1Cl (stereo not given)
inactive: max response (CRL-7250) -0.145% | max response (HEK293) -4.45% | max response (HaCat) 3.24% | max response (KB-3-1) -1.8% | outcome (NIH3T3) | outcome (MCC-13) | outcome (MCC-26)

CN(C(=O)c1c(O)c2ccccc2n(C)c1=O)c1ccccc1
inactive: Potency (P93_24) | Potency (P94_40) | Potency (PAD) | Potency (PC15) | Potency (PC26) | Potency (PC49) | Potency (SC27B) | Potency (TAB109) | Potency (TAB165) | Potency (W2) | max response (CRL-7250) 0.215% | max response (HEK293) -2.97% | max response (HaCat) -1.18% | max response (KB-3-1) 9.88% | outcome (NIH3T3) | outcome (MCC-13)

O=C(O)c1ccc(OCCCOc2ccc(C(=O)O)cc2)cc1
inactive: Potency (P93_24) | Potency (P94_40) | Potency (PAD) | Potency (PC15) | Potency (PC26) | Potency (PC49) | Potency (SC27B) | Potency (TAB109) | Potency (TAB113) | Potency (TAB165) | Potency (W2) | max response (CRL-7250) -0.605% | max response (HEK293) -0.863% | max response (HaCat) -3.27% | max response (KB-3-1) 3.43% | max response (NIH3T3) 2.41% | outcome (MCC-13) | outcome (MCC-26)

CC(O)CCCCn1c(=O)c2c(ncn2C)n(C)c1=O (stereo not given)
inactive: Potency (P93_24) | Potency (P94_40) | Potency (PAD) | Potency (PC15) | Potency (PC26) | Potency (PC49) | Potency (SC27B) | Potency (TAB109) | Potency (TAB113) | Potency (TAB165) | Potency (W2) | max response (CRL-7250) 2.98% | max response (HEK293) 0.321% | max response (HaCat) -6.07% | max response (KB-3-1) -8.11% | max response (NIH3T3) 4.47% | outcome (MCC-13) | outcome (MCC-26)

O=C(CCBr)N1CCN(C(=O)CCBr)CC1
inactive: Potency (P93_24) | Potency (P94_40) | Potency (PAD) | Potency (PC15) | Potency (PC26) | Potency (PC49) | Potency (SC27B) | Potency (TAB109) | Potency (TAB113) | Potency (TAB165) | Potency (W2) | max response (CRL-7250) -5.81% | max response (HEK293) 0.232% | max response (HaCat) -10.3% | max response (KB-3-1) -5.88% | outcome (NIH3T3) | outcome (MCC-13) | outcome (MCC-26)

Cn1c([N+](=O)[O-])cnc1COC(N)=O
inactive: Potency (P93_24) | Potency (P94_40) | Potency (PAD) | Potency (PC15) | Potency (PC26) | Potency (PC49) | Potency (SC27B) | Potency (TAB109) | Potency (TAB113) | Potency (TAB165) | Potency (W2) | max response (CRL-7250) -9.26% | max response (HEK293) 2.06% | max response (HaCat) -19.4% | max response (KB-3-1) -4.93% | max response (NIH3T3) 2.03% | outcome (MCC-13) | outcome (MCC-26)

CC(C)CCOC(=O)c1ccc(N(C)C)cc1
inactive: Potency (P93_24) | Potency (P94_40) | Potency (PAD) | Potency (PC15) | Potency (PC26) | Potency (PC49) | Potency (SC27B) | Potency (TAB109) | Potency (TAB113) | Potency (TAB165) | Potency (W2) | max response (CRL-7250) -21% | max response (HEK293) -23.8% | max response (HaCat) -5.98% | max response (KB-3-1) 11.7% | max response (NIH3T3) -25.1% | outcome (MCC-13) | outcome (MCC-26)

O=C1c2ccccc2S(=O)(=O)N1CCCCN1CCN(c2ncccn2)CC1
inactive: Potency (P93_24) | Potency (P94_40) | Potency (PAD) | Potency (PC15) | Potency (PC26) | Potency (PC49) | Potency (SC27B) | Potency (TAB109) | Potency (TAB113) | Potency (TAB165) | max response (CRL-7250) -12.2% | max response (HEK293) -4.06% | max response (HaCat) -10.1% | max response (KB-3-1) -5.25% | outcome (NIH3T3) | outcome (MCC-13) | outcome (MCC-26)

CCN(CC)CCOC(=O)C(c1ccccc1)c1ccccc1
inactive: Potency (P93_24) | Potency (P94_40) | Potency (PAD) | Potency (PC15) | Potency (PC26) | Potency (PC49) | Potency (SC27B) | Potency (TAB109) | Potency (TAB113) | Potency (TAB165) | max response (CRL-7250) 4.76% | max response (HEK293) -4.53% | max response (HaCat) -2.12% | max response (KB-3-1) 0.686% | max response (NIH3T3) -4.35% | outcome (MCC-13) | outcome (MCC-26)
active: Potency (W2) 7.57 µM

CCc1cccc(CC)c1NC(=O)CN(CC(=O)O)CC(=O)O
inactive: Potency (P93_24) | Potency (P94_40) | Potency (PAD) | Potency (PC15) | Potency (PC26) | Potency (PC49) | Potency (SC27B) | Potency (TAB109) | Potency (TAB113) | Potency (TAB165) | Potency (W2) | max response (CRL-7250) -19.6% | max response (HEK293) -1.81% | max response (HaCat) -2.45% | max response (KB-3-1) -15.5% | max response (NIH3T3) -0.454% | outcome (MCC-13) | outcome (MCC-26)

Source: PubChem BioAssay (NCATS)
